Laboratory results from PubChem BioAssay (Tox21).
“And” between values parts separate entries of the source, which are not always exact repeats. Equal values may be shown once. Records with an inconclusive call do not appear. A call without a number means that no potency is given here. The source holds several records for some structures; these can differ, active in one and inactive in another. The source made the active and inactive calls. Calls come from the whole dose curve; as a rule, active = well fitted curve in the direction sought with a large enough effect in the repeat runs; inconclusive = weak or mixed curves; inactive = no such curve, though single readings can be large; an effect the other way counts as inactive or inconclusive.

Key:
[1] = A CellTox Green Cytotoxicity Assay to monitor cytotoxicity in HEK293 cells - 40 hour (AID 1224871); note: nearly all actives have a fitted effect of over 45% in size; note: potency is the fitted concentration of half-maximal effect
How it was run: (§1)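 Fluorescence from a DNA-binding dye excluded by viable cells was measured repeatedly in the same HEK293 wells (600 cells/well) during continuous compound exposure at 37 C. Each assay gives one read point: 0, 8, 16, 24, 32 or 40 h.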

[2] = qHTS RealTime-Glo MT Cell Viability Assay in HEK293 cells - 16 hour (AID 1224872); note: nearly all actives have a fitted effect of over 50% in size; note: potency is the fitted concentration of half-maximal effect
How it was run: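 Cells + reagent dispensed (600 cells/well, HEK293) → 5 h at 37 C/5% CO2 → 23 nL compound in DMSO pinned → 40 h at 37 C → luminescence read at 0, 8, 16, 24, 32, 40 h.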

[3] = qHTS RealTime-Glo MT Cell Viability Assay in HepG2 cells - 8 hour (AID 1224873); note: nearly all actives have a fitted effect of over 55% in size
How it was run: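 HepG2 cells mixed with RealTime-Glo MT reagents (NanoLuc plus cell-permeant prosubstrate) were seeded at 600 cells/well, incubated 5 h at 37 C/5% CO2, then pinned with compounds in DMSO; nonlytic luminescence tracked viability during 40 h treatment.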

[4] = qHTS RealTime-Glo MT Cell Viability Assay in HEK293 cells - 40 hour (AID 1224874); conditions: RealTime-Glo luminescence; max response: stronger effect = lower value; note: nearly all actives have a fitted effect of over 50% in size; note: potency is the fitted concentration of half-maximal effect
How it was run: (§2)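 Luminescence, which tracks viable cell number through reduction of the prosubstrate to a NanoLuc substrate, was read over continuous 37 C culture. Cells (600/well) were premixed with reagent and rested 5 h before 23 nL of compound in DMSO was pinned.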

[5] = A CellTox Green Cytotoxicity Assay to monitor cytotoxicity in HEK293 cells - 24 hour (AID 1224875); note: series mostly up to about 77 µM; nearly all actives have a fitted effect of over 45% in size
How it was run: as §1

[6] = A CellTox Green Cytotoxicity Assay to monitor cytotoxicity in HepG2 cells - 16 hour (AID 1224876); note: nearly all actives have a fitted effect of over 45% in size
How it was run: (§3)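 Real-time cytotoxicity: fluorescence of a cell-impermeant cyanine dye binding DNA of dead HepG2 cells, measured repeatedly (0–40 h) during compound exposure at 37 C. Cells seeded 600/well with reagent, dosed after 5 h.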

[7] = qHTS RealTime-Glo MT Cell Viability Assay in HepG2 cells - 32 hour (AID 1224877); note: nearly all actives have a fitted effect of over 55% in size
How it was run: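 Real-time, nonlytic viability: 600 HepG2 cells/well mixed with NanoLuc enzyme plus prosubstrate; 5 h settle, compound (DMSO) added by pintool; luminescence monitored over 40 h at 37 C.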

[8] = A CellTox Green Cytotoxicity Assay to monitor cytotoxicity in HepG2 cells - 24 hour (AID 1224878); note: nearly all actives have a fitted effect of over 45% in size; note: potency is the fitted concentration of half-maximal effect
How it was run: as §3

[9] = qHTS RealTime-Glo MT Cell Viability Assay in HEK293 cells - 0 hour (AID 1224880); note: nearly all actives have a fitted effect of over 45% in size; note: potency is the fitted concentration of half-maximal effect
How it was run: as §2

[10] = A CellTox Green Cytotoxicity Assay to monitor cytotoxicity in HepG2 cells - 40 hour (AID 1224879); note: nearly all actives have a fitted effect of over 40% in size; note: potency is the fitted concentration of half-maximal effect
How it was run: as §3

Row | Compound | Potency [1] | Potency [2] | outcome [3] | max response [4] | Potency [5] | Potency [6] | outcome [7] | Potency [8] | Potency [9] | Potency [10] | Potency [4]
1 | NC(=O)c1ccc([N+](=O)[O-])cc1Cl | inactive | inactive | inactive | -1.29% (inactive) and 1.15% (inactive) | inactive | inactive | inactive | inactive | inactive | – | –
2 | C[C@]12C=CC(=O)C=C1CC[C@@H]1[C@@H]2C(=O)C[C@@]2(C)[C@H]1CC[C@]2(O)C(=O)CO | inactive | inactive | inactive | -10.3% (inactive) and 0.237% (inactive) and 8.61% (inactive) | – | inactive | inactive | inactive | inactive | inactive | –
3 | C[C@]12C[C@H](O)[C@H]3[C@@H](CCC4=CC(=O)CC[C@@]43C)[C@@H]1CC[C@@H]2C(=O)CO | inactive | inactive | inactive | -9.57% (inactive) | inactive | inactive | inactive | inactive | 13.8 µM (active) | – | –
4 | CC(C)(C)CC(C)(C)c1ccc(O)c(-n2nc3ccccc3n2)c1 | inactive | 44.3 µM (active) and inactive | inactive | -13.8% (inactive) and -3.1% (inactive) | inactive | inactive | inactive | inactive | inactive | – | 49.7 µM (active)
5 | C/C=C/c1ccc(O)c(OC)c1 | inactive | inactive | inactive | -5.09% (inactive) and 1.37% (inactive) and 1.68% (inactive) | inactive | inactive | inactive | inactive | inactive | – | –
6 | Cn1cnc2c1c(=O)[nH]c(=O)n2C | inactive | inactive | inactive | 8.97% (inactive) and 7.21% (inactive) | inactive | inactive | inactive | inactive | inactive | – | –
7 | CCCCOC(=O)CCCCCCCCC(=O)OCCCC | inactive | inactive | inactive | 14.7% (inactive) and 5.35% (inactive) | inactive | inactive | inactive | inactive | inactive | inactive | –
8 | CC(C)=CCC/C(C)=C/CO | inactive | inactive | inactive | 7.58% (inactive) and 13.8% (inactive) and -0.309% (inactive) | inactive | inactive | inactive | inactive | inactive | – | –
9 | CC(C)CC(C)CC(O)CC(C)C (stereo not drawn) | inactive | inactive | inactive | -0.631% (inactive) and 5.18% (inactive) | inactive | inactive | inactive | inactive | inactive | – | –
10 | COc1ccc(C(=O)c2ccccc2)c(O)c1 | inactive | inactive and 21.9 µM (active) | inactive | -12.2% (inactive) and 5.78% (inactive) | inactive | inactive | inactive | inactive | inactive | inactive | 7.76 µM (active)
11 | O=c1cc[nH]c(=O)[nH]1 | inactive | inactive | inactive | -9.27% (inactive) and 1.51% (inactive) | inactive | inactive | inactive | inactive | inactive | inactive | –
12 | Cc1cccc2ccccc12 | inactive | inactive | inactive | 3.52% (inactive) and 3.07% (inactive) | inactive | inactive | inactive | inactive | inactive | inactive | –
13 | CC1=NN(c2ccccc2)C(=O)C1 | inactive | inactive | inactive | -0.0619% (inactive) and 3.79% (inactive) and -1.74% (inactive) | – | inactive | inactive | inactive | inactive | – | –
14 | N[C@@H](Cc1c[nH]c2ccccc12)C(=O)O | inactive | inactive | inactive | 11.5% (inactive) | – | inactive | inactive | inactive | inactive | – | –
15 | CC(=O)OC/C=C(C)/C=C/C=C(C)/C=C/C1=C(C)CCCC1(C)C | inactive | – | inactive | -17.8% (inactive) and 3.29% (inactive) and 17.2% (inactive) | inactive | inactive | inactive | inactive | inactive | – | –
16 | C[C@]12CC[C@@H]3c4ccc(O)cc4CC[C@H]3[C@@H]1CCC2=O | 49 µM (active) and inactive | inactive | inactive | – | inactive | inactive | inactive | inactive | inactive | – | –
17 | NC(=O)NO | inactive | inactive | inactive | 19.8% (inactive) and 1.62% (inactive) | – | inactive | inactive | inactive | inactive | – | –
18 | C#C[C@]1(O)CC[C@H]2[C@@H]3CCC4=CC(=O)CC[C@@H]4[C@H]3CC[C@@]21CC | 49.1 µM (active) and inactive | – | inactive | -17.5% (inactive) | – | inactive | inactive | inactive and 38.9 µM (active) | inactive | inactive and 43.6 µM (active) | 43.6 µM (active)
